In PubChem BioAssay (NCATS):
Records with an inconclusive call do not appear. Where a call stands in place of a potency, no number is given. Values without a mark were called inactive. Activity calls are given as the source filed them. The call rests on the fitted dose curve; in most records, active means well fitted curve in the direction sought with a large enough effect; inconclusive means small, poorly fitted or top-dose-only effect, or another doubt; inactive means no such curve, though single readings can be large; an effect the other way counts as inactive or inconclusive.

Key:
[1] = biological target: Aldehyde dehydrogenase, mitochondrial (Homo sapiens) (UniProt P05091); test: qHTS for Inhibitors of the Aldehyde Dehydrogenase Family (ALDH2) Primary screen (AID 2061308); further: nearly all actives have a fitted effect of over 55% in size
[2] = biological target: Retinaldehyde dehydrogenase 3 (Homo sapiens) (UniProt P47895); test: qHTS for Inhibitors of the Aldehyde Dehydrogenase Family (ALDH1A3) Primary screen (AID 2061315)

Structure (SMILES) | Potency [1] | Potency [2] | activity change, negative = inhibition [1] | activity change, negative = inhibition [2]
COc1ccc(-c2nnc3n2N=C(c2ccccc2OC)CS3)c(OC)c1 | inactive | inactive |  | 
O=C(Nc1ncc(Cc2cccc(C(F)(F)F)c2)s1)c1ccc(-c2cccc([N+](=O)[O-])c2)o1 | inactive | inactive |  | 
COc1ccc(C2=Nn3c(nnc3-c3ccccc3C(F)(F)F)SC2)cc1OCC1CC1 | inactive | inactive |  | 
c1csc(CCNc2ncnc3ccc(-c4ccc5c(c4)OCO5)cc23)c1 | inactive | inactive |  | 
O=C(Nc1ccc(S(=O)(=O)Nc2nccs2)cc1)C1CC(OCc2ccccc2)C1 (centres undefined) | inactive | inactive |  | 
O=C(O)c1ccc(S(=O)(=O)N[C@H](Cc2ccc([N+](=O)[O-])cc2)C(=O)O)cc1 | inactive | inactive |  | 
Cc1ccc(S(=O)(=O)Nc2cnccc2C(=O)Nc2nc(-c3ccc(Cl)c(Cl)c3)cs2)cc1 | inactive | inactive |  | 
CCOC(=O)c1nn(-c2ccccc2)c(=O)c2c(N)sc(C)c12 | inactive | inactive |  | 
CCCCNc1nc(C)nc2c1nc(-c1ccccc1)n2CCCN(C)C | inactive | inactive |  | 
O=C(OCC#CCSc1nnc(-c2cccc3ccccc23)o1)c1sccc1Cl | inactive | inactive |  | 
Cc1cccc(CNc2ccnc(-c3ccc(F)cc3F)n2)c1 | inactive | inactive |  | 
O=[N+]([O-])c1cccc(CNc2ccc(S(=O)(=O)Nc3nccs3)cc2)c1O | inactive | inactive |  | 
COc1cc(O)c(C(CC(=O)N2CCCC(c3ccccc3)C2)c2ccc3c(c2)OCO3)c(OC)c1 (centres undefined) | inactive | inactive |  | 
CCc1nn2c(=O)cc(NC3CNC3)nc2s1 | inactive | inactive |  | 
O=C1CCCC2=C1C(c1[nH]ncc1Cl)N=C(Nc1nccs1)N2 (centres undefined) | inactive | inactive |  | 
O=S(=O)(NCCNc1nc(-c2ccco2)nc2ccccc12)c1ccccc1 | inactive | inactive |  | 
CCNC(=O)C1CCC(C(=O)Nc2ccc([S+](=O)([O-])Nc3nccs3)cc2)CC1 (centres undefined) | inactive | inactive |  | 
Cc1ccc(C(=O)Nc2ccc(S(=O)(=O)Nc3nccs3)cc2)cc1C | inactive | inactive |  | 
O=[S+]([O-])(Nc1ccc(N2CCNCC2)cc1)c1ccc(NCc2ccc(Cl)cc2O)cc1 | inactive | inactive |  | 
CC(=O)OC1CC2C3(C)CCC(OC(=O)CC(=O)O)C(C)(C)C3CCC2(C)C2(C)CCC(C3(C)CCC(=O)O3)C12 (centres undefined) | inactive | inactive |  | 
O=C(Nc1nnc(-c2ccncc2)s1)Nc1cc(C(F)(F)F)ccc1F | inactive | inactive |  | 

Structure (SMILES) | Potency [1] | Potency [2] | activity change, negative = inhibition [1] | activity change, negative = inhibition [2]
CCOC(=O)c1ccc(-n2cnc3c(c2=N)C(c2cccc(OC)c2)c2c(ccc4ccccc24)O3)cc1 (centres undefined) | inactive | inactive |  | 
O=[N+]([O-])c1ccccc1S(=O)(=O)N1CCN(S(=O)(=O)c2ccc3c(c2)OCCO3)CC1 | inactive | inactive |  | 
CCN(CC)CCn1c(-c2ccccc2)nc2c(NCCO)nc(C)nc21 | inactive | inactive |  | 
O=C(COc1ccccc1Br)NCCc1nc2ccccc2[nH]1 | inactive | inactive |  | 
CC(=O)NC(c1ccco1)c1cc(Br)c2cccnc2c1O (centres undefined) | inactive | inactive |  | 
C=C1C(=O)O[C@@H]2C[C@@]3(C)CCCC(=C)[C@]3(O)C[C@H]12 | inactive | inactive |  | 
CN1CCN(c2nnc(NC(=O)Nc3ccc(Cl)c(Cl)c3)s2)CC1 | inactive | inactive |  | 
CN(C)C(=O)c1cccc(-c2csc(N3CCC(C(N)=O)CC3)n2)c1 | inactive | inactive |  | 
Cc1ccc(-c2cc(C(=O)Nc3ccc(Cl)cc3)c3ccccc3n2)cc1C | inactive | inactive |  | 
Cc1sc(NC(=O)Cc2ccc3c(c2)OCO3)nc1-c1ccc2c(c1)CCN2C(=O)c1ccccc1C(F)(F)F | inactive | inactive |  | 
COc1ccc(O)c(CNc2ccc(S(=O)(=O)Nc3nccs3)cc2)c1 | inactive | inactive |  | 
CC(=O)c1cccc(NC(=O)Nc2nnc(-c3ccncc3)s2)c1 | inactive | inactive |  | 
Cc1ccc(S(=O)(=O)NC(N)=NCCC[C@@H](N)C(=O)Nc2cc(C(F)(F)F)ccc2Cl)cc1 | inactive | inactive |  | 
CCOC(=O)C1CCN(C(=O)C(C)(C)NC(=O)Nc2cccc(OC)c2)CC1 | inactive | inactive |  | 
N#Cc1cc(-c2nc(Nc3ccc(F)c(F)c3)c3ccccc3n2)ccn1 | inactive | inactive |  | 
COc1ccc(CCNC(=O)Cn2nc(-c3ccc(C)cc3)ccc2=O)cc1OC | inactive | inactive |  | 
CS(=O)(=O)c1ccccc1-c1csc(N2CCC(C(N)=O)CC2)n1 | inactive | inactive |  | 
COC1CC(O[C@H]2CC[C@@]3(C)C(=CC[C@]4(O)C3[C@H](OC(C)=O)[C@@H](OC(=O)c3ccccc3)[C@]3(C)[C@@H](C(C)=O)CC[C@@]34O)C2)OC(C)C1OC1CC(OC)C(OC2CC(OC)C(OC3OC(C)C(OC4OC(CO)C(O)C(O)C4O)C(OC)C3O)C(C)O2)C(C)O1 (some centres undefined) |  |  | 8.46% [at 11.2 µM] | 2.23% [at 11.2 µM]
Cc1ccc(S(=O)(=O)Nc2cnccc2C(=O)Nc2nc(-c3ccccc3Cl)cs2)cc1 | inactive | inactive |  | 
Cc1ccc(OCCn2c(CCNC(=O)c3ccc(Cl)cc3)nc3ccccc32)cc1 | inactive | inactive |  | 
O=Cc1ccc(N2CCN(S(=O)(=O)c3ccc4c(c3)CC(=O)N4)CC2)cc1 | inactive | inactive |  | 

Structure (SMILES) | Potency [1] | Potency [2] | activity change, negative = inhibition [1] | activity change, negative = inhibition [2]
Cc1cc(NS(=O)(=O)c2ccc(N(C)C(=O)Cc3ccc(Cl)c(Cl)c3)cc2)no1 | inactive | inactive |  | 
COc1ccc(C2N=C(Nc3nc4ccccc4o3)NC3=C2C(=O)CCC3)cc1 (centres undefined) | inactive | inactive |  | 
O=C(OCC#CCSc1nnc(-c2ccc(Cl)cc2)o1)c1ccc(F)cc1 | inactive | inactive |  | 
Cc1cccc(-n2cnc3cc(C(=O)N4CCCC(C(C)C)C4)ccc32)c1 (centres undefined) | inactive | inactive |  | 
CC(=O)Nc1cccc(S(=O)(=O)Nc2ccc(C)c(C)c2)c1 | inactive | inactive |  | 
Cc1nc(CSc2ncnc3ccc(-c4ccc5c(c4)OCO5)cc23)cs1 | inactive | inactive |  | 
O=C(Nc1ccc(F)nc1)Nc1nnc(-c2ccncc2)s1 | inactive | inactive |  | 
CCOc1ccc(CCNC(=O)c2cc3ccccc3n2Cc2ccc(Cl)c(F)c2)cc1OCC | inactive | inactive |  | 
C=C1CC[C@H]2C(=C)CC[C@H]3C(=C)C(=O)O[C@@H]3[C@@H]12 | inactive | inactive |  | 
O=C(CNC(=O)C1CCCC1)OC(C(=O)Nc1cc(C(F)(F)F)ccc1Cl)c1ccccc1 (centres undefined) | inactive | inactive |  | 
O=C(Nc1cccc(C(F)(F)F)c1)c1cccs1 | inactive | inactive |  | 
CC(C)c1ccccc1-c1ncc(N)c(NCc2ccc(-c3cccnc3)cc2)n1 | inactive | inactive |  | 
O=[S+]([O-])(c1ccc2c(c1)OCCO2)N1CCN([S+](=O)([O-])c2c(F)cc(Br)cc2F)CC1 | inactive | inactive |  | 
O=C(Nc1ccc2ccccc2c1)Nc1nnc(-c2ccccc2)s1 | inactive | inactive |  | 
CCC(=O)Nc1ccc(Cl)cc1C(=O)c1ccc[nH]1 | inactive | inactive |  | 
Cc1cc(N[S+](=O)([O-])c2ccc(NC(=O)Cc3ccc(F)c(C)c3)cc2)no1 | inactive | inactive |  | 
Fc1cccc(CNc2ncnc3ccc(-c4cccnc4)cc23)c1 | inactive | inactive |  | 
N[C@@H](Cc1ccccc1)C(=O)Nc1ccc(Cl)cc1C(=O)c1ccc[nH]1 | inactive | inactive |  | 
CCC[C@@H]1C[C@@H](C(=O)N[C@H](C(C)Cl)[C@H]2O[C@H](SC)[C@H](O)[C@@H](O)[C@H]2O)N(C)C1 (some centres undefined) | inactive | inactive |  | 
CC(C)(C)c1cccc(NC(=O)Nc2nnc(-c3ccncc3)s2)c1 | inactive | inactive |  | 
CN1CCN(c2cc(-c3nc(Nc4ccc(F)c(F)c4)c4ccccc4n3)ccn2)CC1 | inactive | inactive |  | 

Structure (SMILES) | Potency [1] | Potency [2] | activity change, negative = inhibition [1] | activity change, negative = inhibition [2]
CCc1ccccc1-c1nc(NCc2ccc(-c3cccnc3)cc2)c2ccccc2n1 | inactive | inactive |  | 
COc1ccc(C2=Nn3c(nnc3-c3ccccc3Cl)SC2)cc1OC1CCCC1 | inactive | inactive |  | 
FC(F)(F)c1ccccc1-c1nc2c(c(NCc3ccc(-c4cccnc4)cc3)n1)CCC2 | inactive | inactive |  | 
Cc1cc(C)nc(NC(=S)N2CCN(c3ccc(Cl)cc3F)CC2)c1 | inactive | inactive |  | 
Cc1cn([C@H]2C[C@H](N[S+](=O)([O-])Cc3ccc([N+](=O)[O-])cc3)[C@@H](CO)O2)c(=O)[nH]c1=O | inactive | inactive |  | 
O=C1NS(=O)(=O)c2cc(Cl)ccc21 | inactive | inactive |  | 
Cc1cc(N[S+](=O)([O-])c2ccc(NC(=O)Cc3ccc4c(c3)OCCO4)cc2)no1 | inactive | inactive |  | 
Cc1ccnc(NC(=S)NCCN(C)c2cccc(C(F)(F)F)c2)c1 | inactive | inactive |  | 
Cc1cccc(C(=O)N2CCc3cc(-c4nc(NC(=O)Cc5ccc6c(c5)OCO6)sc4C)ccc32)c1 | inactive | inactive |  | 
CCCn1c(C)nc2c(NCCCCN(C)C)nc(C)nc21 | inactive | inactive |  | 
CN(C)c1cccc(-c2cc(N3CCC(C(N)=O)CC3)ncn2)c1 | inactive | inactive |  | 
CCCn1c(C)nc2c(NC3CCCCC3)nc(C)nc21 | inactive | inactive |  | 
Cc1ccc(-c2ccc(=O)n(CC(=O)NCCCc3ccccn3)n2)cc1 | inactive | inactive |  | 
Cc1ccc(NS(=O)(=O)c2ccc3c(c2)CCC(C)(C)O3)cc1C | inactive | inactive |  | 
Cc1cc(C)nc(NC(=S)N2CCN(c3ccc4occc4c3)CC2)c1 | inactive | inactive |  | 
COc1cccc(CNc2ccc(S(=O)(=O)Nc3ncccn3)cc2)c1O | inactive | inactive |  | 
O=C(CSc1nnc(-c2cccc(S(=O)(=O)N3CCCC3)c2)n1-c1ccccc1)Nc1ccccc1 | inactive | inactive |  | 
COc1cc(O)c(C(CC(=O)N2CCCC(C)C2)c2ccc(OC)c(OC)c2)c(OC)c1 (centres undefined) | inactive | inactive |  | 
C[C@@]12CC[C@@H]3[C@@](CC[C@H]4[C@@]3(C)CCC[C@@]4(C)C(=O)O)(CC1=O)C2 | inactive | inactive |  | 
